In ChEMBL document CHEMBL3988442, “University of Dundee, Small-Polar-MMV Screening Library” (2021):
For some of these results: Measured potencies and affinities stand elsewhere.

How the values were obtained:
Set-up in all cases: scale not given: direction of the effect not stated beside the values
[1] = molecular target: Protein translocase subunit SecA (Escherichia coli (strain K12)) (UniProt P10408); assay: Assay to Identify E. coli SecA ATPase Inhibitors; type: functional; conditions: 30 µM
[2] = molecular target: T1, Ubiquitin-activating enzyme e1, putative (Leishmania donovani (strain BPK282A1)) (UniProt E9BSI1); assay: Leishmania donovani Ubiquitin Activating Enzyme (LdE1); type: functional; conditions: 30 µM
T1 sequence (whole entry): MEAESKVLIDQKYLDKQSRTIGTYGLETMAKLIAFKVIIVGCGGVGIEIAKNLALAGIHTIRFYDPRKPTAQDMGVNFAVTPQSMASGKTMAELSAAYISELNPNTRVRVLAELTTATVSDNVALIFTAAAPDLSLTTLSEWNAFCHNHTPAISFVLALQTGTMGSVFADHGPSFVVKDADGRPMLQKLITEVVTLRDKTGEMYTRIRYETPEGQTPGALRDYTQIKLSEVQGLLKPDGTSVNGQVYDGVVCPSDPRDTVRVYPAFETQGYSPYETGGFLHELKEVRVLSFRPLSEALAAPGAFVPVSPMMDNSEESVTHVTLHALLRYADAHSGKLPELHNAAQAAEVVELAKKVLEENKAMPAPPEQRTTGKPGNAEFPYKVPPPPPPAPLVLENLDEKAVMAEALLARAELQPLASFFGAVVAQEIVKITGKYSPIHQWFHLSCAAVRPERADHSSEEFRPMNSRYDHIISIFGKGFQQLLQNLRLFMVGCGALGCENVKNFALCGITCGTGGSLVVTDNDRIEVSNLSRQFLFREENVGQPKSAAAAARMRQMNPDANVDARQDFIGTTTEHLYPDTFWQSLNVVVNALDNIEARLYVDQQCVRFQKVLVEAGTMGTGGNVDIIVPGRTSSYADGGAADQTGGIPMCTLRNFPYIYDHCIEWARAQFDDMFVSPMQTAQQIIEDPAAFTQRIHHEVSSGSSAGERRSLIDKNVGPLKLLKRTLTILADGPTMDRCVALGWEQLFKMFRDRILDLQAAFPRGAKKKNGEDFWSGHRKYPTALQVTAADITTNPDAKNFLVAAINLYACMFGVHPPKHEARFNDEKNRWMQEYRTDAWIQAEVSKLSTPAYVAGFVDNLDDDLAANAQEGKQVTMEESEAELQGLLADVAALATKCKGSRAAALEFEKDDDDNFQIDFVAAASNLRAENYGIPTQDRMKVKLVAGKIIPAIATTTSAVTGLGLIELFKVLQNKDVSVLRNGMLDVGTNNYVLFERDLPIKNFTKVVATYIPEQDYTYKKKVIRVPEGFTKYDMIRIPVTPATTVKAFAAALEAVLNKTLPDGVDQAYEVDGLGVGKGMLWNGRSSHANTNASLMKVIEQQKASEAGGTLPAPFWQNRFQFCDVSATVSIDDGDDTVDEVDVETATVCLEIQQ

[3] = molecular target: Sialic acid-binding Ig-like lectin 9 (Homo sapiens) (UniProt Q9Y336); assay: Hs-Siglec9 ALPHAscreen SOP 20170721; conditions: 10 µM
Sequence of Sialic acid-binding Ig-like lectin 9 (Homo sapiens) (Q9Y336 whole entry): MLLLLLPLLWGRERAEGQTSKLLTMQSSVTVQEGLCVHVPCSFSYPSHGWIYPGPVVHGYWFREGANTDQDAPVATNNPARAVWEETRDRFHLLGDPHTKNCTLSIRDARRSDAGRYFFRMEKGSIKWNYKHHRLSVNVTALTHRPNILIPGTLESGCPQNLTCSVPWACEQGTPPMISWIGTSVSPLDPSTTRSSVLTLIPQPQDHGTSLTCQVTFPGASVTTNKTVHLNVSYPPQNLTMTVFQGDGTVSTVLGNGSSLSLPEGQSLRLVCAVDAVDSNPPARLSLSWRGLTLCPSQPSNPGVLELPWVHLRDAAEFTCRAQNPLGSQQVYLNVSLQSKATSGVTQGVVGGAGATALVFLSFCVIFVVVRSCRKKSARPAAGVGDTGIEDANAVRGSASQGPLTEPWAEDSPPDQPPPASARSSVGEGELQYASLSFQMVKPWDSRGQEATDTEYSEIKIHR

Trypanosoma cruzi = assay: Trypanosoma cruzi phosphomannomutase and mannose-1-phosphate guanylyltransferase assay; type: functional; conditions: 10 µM
[4] = molecular target: T2, Arginase-2, mitochondrial (Homo sapiens) (UniProt P78540); assay: in vitro enzyme assay to detect the production of urea directly proportional to the activity of Arginase II; type: functional; conditions: 33.3 µM; further: in the data most compounds retested in dose-response had high values
T2 sequence (whole entry): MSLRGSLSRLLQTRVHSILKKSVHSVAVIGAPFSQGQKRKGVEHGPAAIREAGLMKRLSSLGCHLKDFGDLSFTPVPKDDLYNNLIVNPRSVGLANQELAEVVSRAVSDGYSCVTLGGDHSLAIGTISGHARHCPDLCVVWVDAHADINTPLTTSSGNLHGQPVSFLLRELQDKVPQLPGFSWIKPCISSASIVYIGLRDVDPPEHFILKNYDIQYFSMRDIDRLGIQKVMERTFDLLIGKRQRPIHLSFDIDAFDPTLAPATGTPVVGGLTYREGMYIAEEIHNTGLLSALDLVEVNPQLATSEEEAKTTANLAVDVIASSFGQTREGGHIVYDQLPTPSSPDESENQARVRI

[5] = molecular target: T3, Proteasome subunit beta (Trypanosoma cruzi) (UniProt O96673); assay: Trypanosoma cruzi proteasome chymotrypsin-like activity (TcProtChymo) assay.; further: in the data most compounds retested in dose-response had high values; type: functional; conditions: 9.37 µM
T3 sequence (whole entry): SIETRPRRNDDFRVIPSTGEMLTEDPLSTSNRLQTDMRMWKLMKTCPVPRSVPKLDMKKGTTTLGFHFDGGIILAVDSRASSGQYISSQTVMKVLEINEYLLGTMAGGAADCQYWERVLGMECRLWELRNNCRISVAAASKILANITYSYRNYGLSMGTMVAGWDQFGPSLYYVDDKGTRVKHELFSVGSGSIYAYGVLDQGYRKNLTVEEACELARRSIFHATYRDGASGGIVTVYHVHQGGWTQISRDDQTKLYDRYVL

Homo sapiens = organism: Homo sapiens; assay: To identify inhibition of the IFN signalling (Jak-Stat) pathway via expression of an eGFP reporter gene under the control of an IFN-stimulated response element (ISRE) containing MxA promoter.; type: functional; conditions: 30 µM
[6] = molecular target: T4, Tyrosyl-tRNA synthetase, putative (Trypanosoma cruzi (strain CL Brener)) (UniProt Q4DSP6); assay: Trypanosoma cruzi tyrosyl tRNA synthetase (TcYRS) _High Tyrosine SOP; type: functional; conditions: 30 µM; further: in the data most compounds retested in dose-response had high values
T4 sequence (whole entry): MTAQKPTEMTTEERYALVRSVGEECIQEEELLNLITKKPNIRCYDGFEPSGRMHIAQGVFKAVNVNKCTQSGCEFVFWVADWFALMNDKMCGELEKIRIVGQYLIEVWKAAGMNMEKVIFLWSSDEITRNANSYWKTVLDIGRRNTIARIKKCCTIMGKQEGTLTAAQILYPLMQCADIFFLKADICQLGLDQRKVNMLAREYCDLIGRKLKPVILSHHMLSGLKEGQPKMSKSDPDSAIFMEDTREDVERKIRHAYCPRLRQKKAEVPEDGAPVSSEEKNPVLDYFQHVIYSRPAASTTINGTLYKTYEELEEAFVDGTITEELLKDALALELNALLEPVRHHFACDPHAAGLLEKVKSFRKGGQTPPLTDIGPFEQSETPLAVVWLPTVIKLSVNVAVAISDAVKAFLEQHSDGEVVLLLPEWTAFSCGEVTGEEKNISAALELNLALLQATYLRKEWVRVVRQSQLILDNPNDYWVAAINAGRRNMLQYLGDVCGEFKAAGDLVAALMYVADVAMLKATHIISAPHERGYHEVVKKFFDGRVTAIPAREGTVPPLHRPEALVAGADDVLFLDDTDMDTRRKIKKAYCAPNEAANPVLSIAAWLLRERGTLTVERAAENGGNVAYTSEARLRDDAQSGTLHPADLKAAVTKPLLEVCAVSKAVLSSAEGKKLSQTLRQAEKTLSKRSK

[7] = molecular target: T4, Tyrosyl-tRNA synthetase, putative (Trypanosoma cruzi (strain CL Brener)); assay: Trypanosoma cruzi tyrosyl tRNA synthetase (TcYRS) SOP; type: functional; conditions: 30 µM
[8] = molecular target: Chromo domain-containing protein 1 (Saccharomyces cerevisiae (strain ATCC 204508 / S288c) (Baker's yeast)) (UniProt P32657); assay: ScCHD-1 Enzyme Inhibition Assay; type: functional; conditions: 30 µM; further: in the data most compounds retested in dose-response had high values
Sequence of Chromo domain-containing protein 1 (Saccharomyces cerevisiae (strain ATCC 204508 / S288c) (Baker's yeast)) (P32657 whole entry, the tested form may be a part): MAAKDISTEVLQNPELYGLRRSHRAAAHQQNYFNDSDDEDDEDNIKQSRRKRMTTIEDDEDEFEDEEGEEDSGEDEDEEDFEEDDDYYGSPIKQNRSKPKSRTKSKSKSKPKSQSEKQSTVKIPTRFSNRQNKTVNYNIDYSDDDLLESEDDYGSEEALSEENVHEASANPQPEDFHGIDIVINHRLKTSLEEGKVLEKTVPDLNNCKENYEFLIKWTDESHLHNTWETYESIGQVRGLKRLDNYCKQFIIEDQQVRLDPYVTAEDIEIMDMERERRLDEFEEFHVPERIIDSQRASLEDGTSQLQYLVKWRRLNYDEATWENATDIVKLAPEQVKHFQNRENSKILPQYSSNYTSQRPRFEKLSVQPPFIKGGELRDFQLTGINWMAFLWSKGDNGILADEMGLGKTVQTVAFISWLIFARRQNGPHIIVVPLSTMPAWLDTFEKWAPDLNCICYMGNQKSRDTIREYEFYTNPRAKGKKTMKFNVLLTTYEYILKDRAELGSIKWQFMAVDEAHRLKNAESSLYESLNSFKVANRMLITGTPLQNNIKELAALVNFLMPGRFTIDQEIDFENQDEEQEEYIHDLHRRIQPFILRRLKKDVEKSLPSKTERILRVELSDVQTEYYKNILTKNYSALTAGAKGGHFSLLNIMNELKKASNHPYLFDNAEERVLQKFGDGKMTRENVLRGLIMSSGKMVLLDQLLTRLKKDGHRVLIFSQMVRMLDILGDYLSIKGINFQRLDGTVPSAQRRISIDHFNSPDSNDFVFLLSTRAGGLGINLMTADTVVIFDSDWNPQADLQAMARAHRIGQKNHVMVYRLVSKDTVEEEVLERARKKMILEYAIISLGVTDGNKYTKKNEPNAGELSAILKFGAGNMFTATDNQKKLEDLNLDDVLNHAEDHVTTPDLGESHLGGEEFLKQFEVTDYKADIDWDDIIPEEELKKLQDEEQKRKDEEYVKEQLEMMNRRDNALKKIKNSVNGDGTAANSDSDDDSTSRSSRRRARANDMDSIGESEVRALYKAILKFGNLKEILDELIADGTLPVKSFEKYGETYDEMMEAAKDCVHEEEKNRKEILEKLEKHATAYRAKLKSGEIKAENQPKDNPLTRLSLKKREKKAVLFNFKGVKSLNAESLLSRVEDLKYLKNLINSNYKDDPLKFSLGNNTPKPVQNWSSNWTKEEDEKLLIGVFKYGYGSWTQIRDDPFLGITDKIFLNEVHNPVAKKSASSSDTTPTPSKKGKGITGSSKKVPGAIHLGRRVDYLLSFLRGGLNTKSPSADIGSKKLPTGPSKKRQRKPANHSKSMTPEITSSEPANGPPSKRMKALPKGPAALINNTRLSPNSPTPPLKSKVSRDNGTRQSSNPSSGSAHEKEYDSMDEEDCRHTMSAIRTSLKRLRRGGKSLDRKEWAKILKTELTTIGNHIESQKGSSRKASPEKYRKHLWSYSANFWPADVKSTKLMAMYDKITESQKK

Sequence of Protein translocase subunit SecA (Escherichia coli (strain K12)) (P10408 whole entry): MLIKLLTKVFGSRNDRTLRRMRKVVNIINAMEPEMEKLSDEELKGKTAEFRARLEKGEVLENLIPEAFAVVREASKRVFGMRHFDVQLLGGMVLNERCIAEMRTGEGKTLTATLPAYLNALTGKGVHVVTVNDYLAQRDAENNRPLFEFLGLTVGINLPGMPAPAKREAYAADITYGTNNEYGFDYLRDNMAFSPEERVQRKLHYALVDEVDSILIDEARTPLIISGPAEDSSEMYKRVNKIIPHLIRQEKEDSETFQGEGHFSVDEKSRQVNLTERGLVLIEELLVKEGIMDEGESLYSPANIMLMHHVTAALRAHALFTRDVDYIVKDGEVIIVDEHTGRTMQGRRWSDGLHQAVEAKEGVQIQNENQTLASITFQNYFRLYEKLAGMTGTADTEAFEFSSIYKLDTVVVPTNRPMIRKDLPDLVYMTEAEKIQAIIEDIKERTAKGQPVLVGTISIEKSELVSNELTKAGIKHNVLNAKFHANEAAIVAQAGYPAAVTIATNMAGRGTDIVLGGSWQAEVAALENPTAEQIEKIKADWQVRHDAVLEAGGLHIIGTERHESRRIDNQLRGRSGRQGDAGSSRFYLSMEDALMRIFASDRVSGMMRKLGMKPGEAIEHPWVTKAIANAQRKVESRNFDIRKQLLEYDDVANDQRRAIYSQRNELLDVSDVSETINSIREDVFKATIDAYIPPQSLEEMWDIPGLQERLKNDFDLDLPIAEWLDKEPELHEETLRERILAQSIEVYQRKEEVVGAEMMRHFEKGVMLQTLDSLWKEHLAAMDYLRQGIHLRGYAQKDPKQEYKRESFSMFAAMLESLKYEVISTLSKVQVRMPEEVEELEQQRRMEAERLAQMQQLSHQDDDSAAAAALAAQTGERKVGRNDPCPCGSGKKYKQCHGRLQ

Row | SMILES | Percent Effect [1] [%] | Percent Effect [2] [%] | Percent Effect [3] [%] | Percent Effect (Trypanosoma cruzi) [%] | Percent Effect [4] [%] | Percent Effect [5] [%] | Percent Effect (Homo sapiens) [%] | Percent Effect [6] [%] | Percent Effect [7] [%] | Percent Effect [8] [%]
1 | Cc1nccn1C1CCCN(C(=O)COCC(F)(F)F)C1 (stereo not given) | -0.686 | 2.56 | 10.1 | 0.845 | -2.05 | 0.597 | -3.59 | -3.35 | -1.21 | -1.66
2 | COc1ccc2c(c1)OC1(CCN(Cc3ccc(F)cc3)CC1)CC2=O | -2.19 | 14.3 | -1.29 | 2.63 | 2.74 | 9.36 | 24.9 | 2.9 | 2.5 | -12.1
3 | Cc1nn(C)c(N2CCOCC2)c1CNC1CCc2cc(F)ccc21 (stereo not given) | -1.4 | 20.8 | 4.82 | -2.8 | 11.7 | 7.72 | 0.31 | 6.86 | 18.8 | -4.69
4 | CC(C)c1ncc(S(C)(=O)=O)c(C2CCCNC2)n1 (stereo not given) | -5.26 | 10.8 | 16.7 | 6.11 | 14.3 | 3.94 | -1.56 | 6.92 | 17.1 | -3.61
5 | CCn1cc(NC(=O)NCc2ccc3c(c2)OCCO3)cn1 | -3.41 | 20.8 | 4.42 | -2.98 | 4.3 | 7.37 | 12.6 | 11.8 | 21.2 | -7.59
6 | Cc1nc(C(=O)N2CCc3c(nc(-c4ccncc4)[nH]c3=O)C2)cs1 | -4.53 | 0 | 1.7 | -2.62 | 3.85 | 11.6 | 5.04 | 5.85 | 9.76 | -3.73
7 | COc1cccc2c1OCC(C(=O)N1CCN(S(C)(=O)=O)CC1)C2 (stereo not given) | -5.76 | 16.2 | 16.9 | 6.69 | 11.5 | 9.25 | 11.4 | 7.98 | 17.1 | -8.92
8 | CC(C)N(C)CC(=O)N1CCCC(c2ccc(C(=O)O)cc2)C1 (stereo not given) | -7.71 | 5.41 | 3.58 | 8.44 | -1.05 | 1.71 | -11.9 | 7.98 | 17.1 | -2.58
9 | Cc1cnn(CC2CCCN2CC(=O)Nc2nc(C)cs2)c1 (stereo not given) | -2 | 7.79 | 11.1 | 0.746 | 5.12 | -1.4 | 2.04 | 12.8 | 21.2 | -5.41
10 | Cn1cc(-c2nc(CN3CCc4c(ncn4C4CC4)C3)cs2)cn1 | 0.667 | -2.6 | 12.4 | 3.54 | -0.615 | 3.33 | 8.83 | 0.98 | 4.71 | -7.98
